Active and inactive are the calls of the source. The calls were made as follows: active = hit-call score of the fitted dose curve at least 0.9, where 1 is the maximum; inactive = score below 0.9.

A short description of test [1]: ATG_E_Box_CIS: Attagene CIS-FACTORIAL HepG2 Assay for human Enhancer Box (E-box) (AID 2282936). Particulars: HepG2 E-box cis-reporter transcription, actives raise or lower the signal. In short, it runs like this:
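Cells: HepG2 (human liver), transient MRTU transfection. Exposure 24 h. RNA → oligo(dT) RT → PCR → 6-FAM label → HpaI → CE. Activity fitted both directions relative to DMSO.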

Test [2] in a line: ATG_M_61_CIS: Attagene CIS-FACTORIAL HepG2 Assay for M61 Transcription Factor (Internal Marker) (AID 2282937). Conditions: HepG2 Attagene CIS-FACTORIAL M61 internal marker reporter; actives raise or lower the signal. In short, it runs like this: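 Readout: fluorescent reporter mRNA fragments resolved by capillary electrophoresis after RT-PCR. Transiently transfected human HepG2 cells carried MRTU constructs reporting endogenous TF activity; 24 h chemical exposure; gain or loss of signal fitted relative to DMSO.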

Test [3] can be described thus: ATG_EGR_CIS: Attagene CIS-FACTORIAL HepG2 Assay for human Early Growth Response 1 (EGR1) (AID 2282938). Particulars: HepG2 Attagene CIS-FACTORIAL EGR reporter mRNA; actives raise or lower the signal. In short, it runs like this:
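Read-out: fluorescent reporter-mRNA fragments resolved by capillary electrophoresis after RT-PCR, 24 h post-dose in transiently transfected HepG2. Endogenous transcription-factor activity reported via cis-element-regulated reporter units; gain or loss fitted relative to DMSO.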

Test [4] is described as follows: ATG_M_19_CIS: Attagene CIS-FACTORIAL HepG2 Assay for M19 Transcription Factor (Internal Marker) (AID 2282939). Particulars: HepG2 Attagene CIS-FACTORIAL M19 internal marker reporter; actives raise or lower the signal. In short, it runs like this:
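Chemical-treated HepG2 (24 h) with MRTU constructs; reporter transcripts detected by fluorescent RT-PCR fragment analysis on capillary electrophoresis. Internal background marker, DMSO as baseline.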

The nature of test [5]: ATG_Ets_CIS: Attagene CIS-FACTORIAL HepG2 Assay for human Erythroblast Transformation Specific (ETS) (AID 2282941). Particulars: HepG2 ETS cis-reporter transcription, actives raise or lower the signal. In short, it runs like this: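 Steps: transfect HepG2 with multiple reporter units; treat compound 24 h; isolate RNA, DNase-treat, reverse-transcribe; PCR-amplify, label with 6-FAM, digest with HpaI; separate by capillary electrophoresis. Activity fitted both directions versus DMSO.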

For test [6], the target named is Hepatocyte nuclear factor 3-beta (Homo sapiens) (UniProt Q9Y261). As to the kind of experiment: ATG_FoxA2_CIS: Attagene CIS-FACTORIAL HepG2 Assay for human Forkhead box A2 (FOXA2) (AID 2282942). Particulars: HepG2 cis-reporter transcription factor activity, 24 h; actives raise or lower the signal. In short, it runs like this: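 Readout: fluorescent reporter transcripts resolved by capillary electrophoresis after RT-PCR. Transiently transfected HepG2, 24 h compound exposure, endogenous TF activity at cis promoter elements. Gain or loss of signal fitted relative to DMSO.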

Test [7] is described as follows: ATG_FoxO_CIS: Attagene CIS-FACTORIAL HepG2 Assay for human Forkhead box O (FoxO) (AID 2282943). Particulars: HepG2 Attagene cis-reporter, FoxO element, mRNA; actives raise or lower the signal. In short, it runs like this:
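Human hepatoma HepG2 cells carry transiently introduced reporter transcription units controlled by cis promoter elements. Chemical treatment lasted 24 h, and mRNA signal was compared with DMSO.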

Test [8] can be described thus: ATG_GATA_CIS: Attagene CIS-FACTORIAL HepG2 Assay for human GATA Binding Protein (AID 2282944). Conditions: HepG2 GATA cis-element reporter, Attagene multiplex mRNA; actives raise or lower the signal. In short, it runs like this: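 Transfected cis-reporter HepG2 cells were treated with chemicals for 24 hours. Total RNA was then converted to cDNA, amplified with reporter-specific primers and analysed by fluorescent capillary electrophoresis, using DMSO-treated wells as baseline.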

The nature of test [9]: ATG_GLI_CIS: Attagene CIS-FACTORIAL HepG2 Assay for human Zinc Finger Protein GLI1 (AID 2282945). Conditions: HepG2, Attagene cis-factorial reporter mRNA, GLI element; actives raise or lower the signal. In short, it runs like this:
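Bidirectional curve fits relative to DMSO, using reporter mRNA levels from RT-PCR plus capillary electrophoresis. Cells were HepG2 transiently carrying cis-regulated reporter constructs, harvested 24 h after dosing.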

For test [10], the target named is Bile acid receptor (Homo sapiens) (UniProt Q96RI1). As to the kind of experiment: ATG_IR1_CIS: Attagene CIS-FACTORIAL HepG2 Assay for human Nuclear Receptor Subfamily 1 Group H Member 4 (NR1H4), IR1 submotif (AID 2282946). Conditions: IR1 reporter transcription, actives raise or lower the signal. In short, it runs like this: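 Cells (human HepG2) carry transiently transfected cis-promoter reporter transcription units. Compounds are incubated 24 h, total RNA is reverse-transcribed and amplified, and labelled fragments are resolved by capillary electrophoresis. Curves use DMSO as baseline.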

A short description of test [11]: ATG_GRE_CIS: Attagene CIS-FACTORIAL HepG2 Assay for human Glucocorticoid Response Elements (GRE) (AID 2282947). Conditions: HepG2 GRE cis-reporter, Attagene multiplex mRNA; actives raise or lower the signal. In short, it runs like this: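 Transient MRTU transfection of human HepG2 liver cells; cis-regulated reporters report endogenous factors. 24 h dosing → RNA isolation → RT-PCR → 6-FAM primer extension → HpaI cut → CE fragment analysis. Bidirectional fit, DMSO negative control.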

The nature of test [12]: ATG_ISRE_CIS: Attagene CIS-FACTORIAL HepG2 Assay for human Interferon Regulatory Factor 1 (IRF1) binding to an Interferon-Stimulated Response Element (ISRE) (AID 2282948). Particulars: HepG2 ISRE cis-reporter (Attagene), mRNA transcription readout; actives raise or lower the signal. In short, it runs like this:
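Transfected HepG2 (multiple reporter transcription units, cis elements) dosed 24 h. RNA → oligo(dT) RT → PCR → 6-FAM primer extension → HpaI → CE. DMSO = negative control/baseline.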

Test [13] in a line: ATG_M_32_CIS: Attagene CIS-FACTORIAL HepG2 Assay for M32 Transcription Factor (Internal Marker) (AID 2282949).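 Also: background control marker of the multiplexed CIS panel rather than a real target.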 Conditions: HepG2 Attagene cis-factorial M32 reporter, mRNA; actives raise or lower the signal. In short, it runs like this: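 HepG2 cells transiently transfected with multiplexed cis-regulated reporter units, dosed 24 h. Reporter mRNA quantified by RT-PCR, 6-FAM labelling, HpaI digestion and capillary electrophoresis; bidirectional fit vs DMSO.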

A short description of test [14]: ATG_M_06_CIS: Attagene CIS-FACTORIAL HepG2 Assay for M06 Transcription Factor (Internal Marker) (AID 2282950). Particulars: HepG2 Attagene CIS-FACTORIAL M06 internal marker reporter; actives raise or lower the signal. In short, it runs like this: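 Cells (HepG2, transiently carrying cis-driven reporter units) receive chemical for 24 h before RNA isolation. Reporter cDNA is PCR-amplified, FAM-labelled by primer extension, HpaI-digested and sized on a capillary analyser.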

For test [15], the target named is Hypoxia-inducible factor 1-alpha (Homo sapiens) (UniProt Q16665). As to the kind of experiment: ATG_HIF1a_CIS: Attagene CIS-FACTORIAL HepG2 Assay for human Hypoxia Inducible Factor 1 (HIF1A) (AID 2282951). Particulars: HepG2 Attagene cis-factorial HIF1a reporter transcription; actives raise or lower the signal. In short, it runs like this: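 RT-PCR/capillary electrophoresis fluorescence readout of reporter transcripts from endogenous-TF-driven cis elements in transfected HepG2 cells, 24 h exposure; activity fitted in both directions against DMSO controls.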

The target in test [16] is Hepatocyte nuclear factor 6 (Homo sapiens) (UniProt Q9UBC0). As to the kind of experiment: ATG_HNF6_CIS: Attagene CIS-FACTORIAL HepG2 Assay for human Hepatocyte Nuclear Factor 6 (HNF6) (AID 2282952). Conditions: HepG2 Attagene cis-factorial HNF6 reporter transcription; actives raise or lower the signal. In short, it runs like this: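 HepG2 cells transiently transfected with cis-element-driven multiple reporter transcription units, dosed 24 h; reporter mRNA quantified by RT-PCR, FAM primer extension, HpaI digestion and capillary electrophoresis; bidirectional fit versus DMSO baseline.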

The nature of test [17]: ATG_MRE_CIS: Attagene CIS-FACTORIAL HepG2 Assay for human Metal Responsive Element (MRE) (AID 2282954). Particulars: HepG2 MRE cis-reporter transcription, Attagene multiplex; actives raise or lower the signal. In short, it runs like this: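 Transient MRTU transfection of HepG2 (FuGene 6); 24 h dosing; total RNA → oligo(dT) RT, PCR, 6-FAM primer extension, HpaI cut, CE. Bidirectional fit vs DMSO.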

In test [18] the target is Heat shock factor protein 1 (Homo sapiens) (UniProt Q00613). As to the kind of experiment: ATG_HSE_CIS: Attagene CIS-FACTORIAL HepG2 Assay for human Heat Shock Transcription Factor 1 (HSE) (AID 2282953). Particulars: HepG2 HSE cis-reporter, Attagene RNA transcription; actives raise or lower the signal. In short, it runs like this: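 Liver-derived HepG2 cells carry transiently introduced multiple reporter units governed by cis promoters. Reporter RNA measured 24 h post-dose through reverse transcription, PCR amplification, fluorescent labelling and capillary electrophoresis, normalised to DMSO.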

A short description of test [19]: ATG_PBREM_CIS: Attagene CIS-FACTORIAL HepG2 Assay for human Phenobarbital-responsive Enhancer Module (PBREM) (AID 2282955). Conditions: HepG2 PBREM cis-reporter, Attagene multiplexed transcription; actives raise or lower the signal. In short, it runs like this:
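Reporter mRNA read by RT-PCR, 6-FAM primer extension, HpaI digestion and capillary electrophoresis. Transfected HepG2 cells, 24 h compound exposure. Gain or loss of signal fitted bidirectionally relative to DMSO baseline.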

Test [20] in a line: ATG_ERE_CIS: Attagene CIS-FACTORIAL HepG2 Assay for Estrogen Response Element (ERE) (AID 2282940). Particulars: HepG2 ERE cis-reporter, Attagene RNA transcript; actives raise or lower the signal. In short, it runs like this:
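Human liver cells (HepG2) bearing transiently transfected, promoter-regulated reporter units were exposed 24 h. Reporter mRNA induction was detected by capillary electrophoresis of labelled RT-PCR products and fitted bidirectionally to DMSO.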

Chain of Hepatocyte nuclear factor 6 (Homo sapiens) (Q9UBC0 whole entry, looked up): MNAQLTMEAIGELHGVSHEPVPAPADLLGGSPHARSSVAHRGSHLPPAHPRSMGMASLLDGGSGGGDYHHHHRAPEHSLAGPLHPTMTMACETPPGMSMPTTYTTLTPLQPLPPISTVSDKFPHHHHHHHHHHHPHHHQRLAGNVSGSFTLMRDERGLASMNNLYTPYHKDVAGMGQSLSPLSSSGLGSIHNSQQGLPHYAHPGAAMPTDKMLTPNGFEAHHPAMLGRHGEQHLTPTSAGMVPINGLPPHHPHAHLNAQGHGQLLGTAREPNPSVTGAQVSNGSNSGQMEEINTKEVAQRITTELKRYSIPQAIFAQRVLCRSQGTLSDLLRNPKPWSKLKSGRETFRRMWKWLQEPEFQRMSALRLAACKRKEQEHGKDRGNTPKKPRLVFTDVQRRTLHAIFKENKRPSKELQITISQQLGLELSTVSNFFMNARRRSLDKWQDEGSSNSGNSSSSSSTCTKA
Chain of Heat shock factor protein 1 (Homo sapiens) (Q00613 whole entry, looked up): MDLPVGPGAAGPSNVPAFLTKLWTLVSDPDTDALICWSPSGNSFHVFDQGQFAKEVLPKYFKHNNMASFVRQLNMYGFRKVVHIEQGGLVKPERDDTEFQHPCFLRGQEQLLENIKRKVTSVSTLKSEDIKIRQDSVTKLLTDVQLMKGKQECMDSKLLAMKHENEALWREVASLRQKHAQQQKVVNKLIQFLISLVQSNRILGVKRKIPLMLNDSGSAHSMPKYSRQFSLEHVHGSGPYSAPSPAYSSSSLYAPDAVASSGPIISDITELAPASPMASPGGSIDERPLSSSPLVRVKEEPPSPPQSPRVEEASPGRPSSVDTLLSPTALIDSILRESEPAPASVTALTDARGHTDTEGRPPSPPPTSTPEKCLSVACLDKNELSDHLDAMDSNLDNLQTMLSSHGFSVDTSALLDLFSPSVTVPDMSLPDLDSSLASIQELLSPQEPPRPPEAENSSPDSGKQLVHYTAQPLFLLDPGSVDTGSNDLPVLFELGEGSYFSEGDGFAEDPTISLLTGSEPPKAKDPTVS
Chain of Hepatocyte nuclear factor 3-beta (Homo sapiens) (Q9Y261 whole entry, looked up): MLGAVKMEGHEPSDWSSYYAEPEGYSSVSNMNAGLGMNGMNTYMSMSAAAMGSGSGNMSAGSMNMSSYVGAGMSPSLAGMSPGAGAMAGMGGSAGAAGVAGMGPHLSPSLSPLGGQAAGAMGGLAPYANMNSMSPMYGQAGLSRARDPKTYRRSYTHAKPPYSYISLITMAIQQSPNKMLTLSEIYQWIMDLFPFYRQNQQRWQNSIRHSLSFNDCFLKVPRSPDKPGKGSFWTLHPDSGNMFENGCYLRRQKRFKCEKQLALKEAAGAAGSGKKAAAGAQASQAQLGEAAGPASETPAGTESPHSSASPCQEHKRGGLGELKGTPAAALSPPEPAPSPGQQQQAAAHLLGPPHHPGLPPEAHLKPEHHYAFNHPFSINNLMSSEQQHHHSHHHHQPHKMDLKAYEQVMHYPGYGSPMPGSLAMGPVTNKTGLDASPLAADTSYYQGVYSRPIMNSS
Chain of Hypoxia-inducible factor 1-alpha (Homo sapiens) (Q16665 whole entry, looked up): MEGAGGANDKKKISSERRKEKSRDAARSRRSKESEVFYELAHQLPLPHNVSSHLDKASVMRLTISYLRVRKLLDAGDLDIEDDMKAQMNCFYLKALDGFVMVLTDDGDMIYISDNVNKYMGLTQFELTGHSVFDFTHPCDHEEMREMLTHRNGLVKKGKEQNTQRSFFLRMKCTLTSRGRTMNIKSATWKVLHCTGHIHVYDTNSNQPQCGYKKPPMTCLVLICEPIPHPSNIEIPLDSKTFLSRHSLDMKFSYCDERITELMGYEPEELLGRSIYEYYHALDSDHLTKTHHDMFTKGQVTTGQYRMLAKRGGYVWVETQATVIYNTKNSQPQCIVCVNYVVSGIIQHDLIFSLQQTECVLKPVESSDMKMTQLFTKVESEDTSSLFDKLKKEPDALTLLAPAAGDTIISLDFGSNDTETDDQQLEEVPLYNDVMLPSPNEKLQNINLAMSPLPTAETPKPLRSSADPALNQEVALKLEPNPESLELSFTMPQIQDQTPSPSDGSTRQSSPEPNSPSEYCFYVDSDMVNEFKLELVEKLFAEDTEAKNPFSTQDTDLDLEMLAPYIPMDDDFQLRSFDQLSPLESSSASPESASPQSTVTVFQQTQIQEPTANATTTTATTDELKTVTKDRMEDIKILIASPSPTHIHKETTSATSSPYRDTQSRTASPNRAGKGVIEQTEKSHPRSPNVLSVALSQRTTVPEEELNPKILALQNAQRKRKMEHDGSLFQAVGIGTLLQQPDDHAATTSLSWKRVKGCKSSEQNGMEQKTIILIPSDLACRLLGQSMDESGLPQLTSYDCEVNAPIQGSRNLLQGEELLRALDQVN
Chain of Bile acid receptor (Homo sapiens) (Q96RI1 whole entry, looked up, the tested form may be a part): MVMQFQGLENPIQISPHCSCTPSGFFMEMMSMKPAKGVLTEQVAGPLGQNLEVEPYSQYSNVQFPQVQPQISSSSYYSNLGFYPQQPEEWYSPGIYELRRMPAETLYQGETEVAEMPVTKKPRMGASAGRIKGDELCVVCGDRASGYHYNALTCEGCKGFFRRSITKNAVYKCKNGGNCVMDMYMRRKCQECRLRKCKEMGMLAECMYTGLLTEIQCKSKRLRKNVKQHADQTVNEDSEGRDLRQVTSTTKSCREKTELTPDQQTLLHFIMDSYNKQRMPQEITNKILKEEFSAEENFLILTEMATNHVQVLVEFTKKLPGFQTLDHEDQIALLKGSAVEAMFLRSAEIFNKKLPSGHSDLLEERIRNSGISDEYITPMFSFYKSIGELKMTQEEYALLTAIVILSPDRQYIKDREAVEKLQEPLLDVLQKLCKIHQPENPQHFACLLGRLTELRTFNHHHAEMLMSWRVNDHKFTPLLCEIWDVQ

For the compound `CCc1c(C(=O)O)c(=O)cnn1-c1ccc(Cl)cc1`, the result in test [1], in test [2], in test [3], in [4], in [5] and in [6] was inactive. In addition, the compound was called inactive in [7], in [8], in test [9], in test [10], in [11] and in [12]. Moreover, the compound was called inactive in test [13], in test [14], in [15], in [16] and in [17].

Consider `O=S(=O)(O)c1cc(S(=O)(=O)O)c2ccc3c(S(=O)(=O)O)cc(S(=O)(=O)O)c4ccc1c2c43`, for which the outcome in [1], in test [2], in test [3], in test [4], in test [5] and in [6] was inactive. In addition, the outcome in test [7], in test [8], in test [9], in test [10], in [11] and in test [12] was inactive. In addition, the call in [15], in test [16], in test [18] and in [17] was inactive.

Turning to `c1ccc2c(c1)ccc1cc3c(ccc4ccccc43)cc12`, the result in test [1], in test [2], in test [3], in test [4], in test [5] and in [7] was inactive. Moreover, the compound was classed as inactive in test [8], in test [9], in test [10], in test [11], in [12] and in test [13]. Further, the outcome in [16], in test [18] and in test [17] was inactive. For the same compound, the AC50 in test [6] is 76.7 nM (active); in test [15], 364 nM (active).

As to `CCCCCCCCCCc1ccccc1`, the result in [1], in test [2], in [3], in [4], in test [5] and in test [6] was inactive. Besides, the compound was called inactive in [7], in test [8], in test [9], in [10], in test [11] and in [12]. For the same compound, the compound was called inactive in [14], in [15], in test [16], in test [18] and in test [17].

As to `Cc1cc(O)c(Cl)c(C)c1Cl`, the outcome in [1], in test [2], in test [3], in [4], in [5] and in [6] was inactive. Also, the call in [7], in test [8], in test [9], in test [10], in [11] and in [12] was inactive. The result in test [13], in test [14], in [15], in [16], in test [18] and in test [17] was inactive. Further, the result in [19] was inactive.

On to `Nc1ccc2cc3ccccc3cc2c1`, for which the outcome in test [1], in [2], in test [3], in test [4], in test [5] and in [7] was inactive. For the same compound, the call in [8], in test [9], in [11], in test [12], in test [13] and in test [14] was inactive. Besides, the call in [15], in test [16], in test [17] and in test [19] was inactive.

Regarding `CO[Si](OC)(OC)c1ccccc1`, the outcome in test [1], in test [2], in test [3], in [4], in [5] and in [6] was inactive. The result in test [7], in test [8], in [9], in [11], in test [12] and in [13] was inactive. Besides, the compound was classed as inactive in [14], in [15], in test [16], in test [17] and in test [19].

With `COc1ccc([C@@H]2CC(=O)c3c(O)cc(O[C@@H]4O[C@H](CO[C@@H]5O[C@@H](C)[C@H](O)[C@@H](O)[C@H]5O)[C@@H](O)[C@H](O)[C@H]4O)cc3O2)cc1OC`, the outcome in test [1], in test [2], in test [4], in [20], in [5] and in test [6] was inactive. The compound was called inactive in test [7], in test [8], in test [9], in test [10], in test [12] and in [15]. Besides, the result in test [16], in [18], in test [17] and in [19] was inactive.

Broadly, the AC50 is the midpoint of the concentration-response curve, whichever way the signal moves.

The record behind these values is PubChem BioAssay (EPA / NIEHS).
